Assay outcomes as filed in PubChem.
PD-1 reversal – reversal of PD-1 mediated T-cell inhibition. primary human CD4 T cells, PD-L1 beads, CellTiter-Glo 96 h. activation, % (concentration not given with the values). 29,000 tested, under 10 active; call rule not given here;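 also: 0% = median vehicle wells and 100% = positive control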
STK33 kin inh – human STK33 kinase inhibition. AID 2322. ADP-Glo luminescence, MBP substrate. inhibition, % at 12.5 µM. 27,000 compounds, 0.44% hits. Q9BYT3; in the data active = inhibition above about 20%
Target sequence (Q9BYT3 whole entry, looked up): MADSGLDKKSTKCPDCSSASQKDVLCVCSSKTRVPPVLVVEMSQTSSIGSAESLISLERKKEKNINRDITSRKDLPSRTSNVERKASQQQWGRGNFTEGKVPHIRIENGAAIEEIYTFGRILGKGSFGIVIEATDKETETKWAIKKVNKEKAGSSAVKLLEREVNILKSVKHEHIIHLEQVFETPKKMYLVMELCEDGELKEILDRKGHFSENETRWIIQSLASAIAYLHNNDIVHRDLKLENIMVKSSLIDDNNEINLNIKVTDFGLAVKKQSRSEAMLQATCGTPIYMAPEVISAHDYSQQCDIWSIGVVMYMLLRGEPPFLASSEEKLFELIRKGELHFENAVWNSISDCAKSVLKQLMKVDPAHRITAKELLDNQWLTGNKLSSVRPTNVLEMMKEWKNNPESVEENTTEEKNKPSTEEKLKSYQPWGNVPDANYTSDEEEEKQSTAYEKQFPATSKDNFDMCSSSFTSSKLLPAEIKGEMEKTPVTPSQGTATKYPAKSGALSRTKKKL
NOMO-1 viab – STK33 inhibitor candidate reducing NOMO-1 cell viability; NOMO-1 AML viability, CellTiter-Glo luminescence, 72 h; inhibition, % (test concentration not listed); 37,000 compounds, 7.5% hits; in the data active = inhibition above about 80%
* marks the source's active call; other numbers are inactive results; x = no result shown. The sample as a whole holds a higher share of hits than the screen did.

SMILES	PD-1 reversal	STK33 kin inh	NOMO-1 viab
C[C@@H]1CN([C@H](C)CO)C(=O)c2cc(NC(=O)CCCCCC(=O)Nc3ccccc3N)ccc2O[C@H]1CN(C)Cc1ccc(-c2ccccc2)cc1	1	x	69
COc1ccc(CN(C)C[C@H]2Oc3ccc(NS(=O)(=O)c4ccc(OC)cc4)cc3C(=O)N([C@H](C)CO)C[C@@H]2C)cc1	x	x	14
C[C@H](CO)N1C[C@H](C)[C@H](CN(C)Cc2ccncc2)Oc2c(NC(=O)Nc3ccc(C(F)(F)F)cc3)cccc2C1=O	1	x	10
COc1ccc(NC(=O)Nc2cccc3c2O[C@H](CN(C)C(=O)Nc2ccc(C(F)(F)F)cc2)[C@H](C)CN([C@H](C)CO)C3=O)cc1	-1	x	7
COc1cccc(NC(=O)CC2NC3CCCCC3NC2=O)c1 (stereo unspecified)	-1	-2	-12
C[C@@H]1CCCCO[C@@H](CN(C)Cc2ccc(C(=O)Nc3ccccc3N)cc2)[C@@H](C)CN([C@H](C)CO)C(=O)c2cc(NC(=O)CCC(F)(F)F)ccc2O1	-1	x	127*
C[C@@H]1CN([C@@H](C)CO)C(=O)Cc2cc(NC(=O)Nc3ccc(C(F)(F)F)cc3)ccc2O[C@@H]1CN(C)S(C)(=O)=O	0	2	114*
CC(=O)N1c2ccccc2C(=O)C1NC(N)=S (stereo unspecified)	0	x	23
CCn1c(SCC(=O)Nc2ccc(F)c(F)c2)nnc1-c1ccncc1	1	3	10
CS(=O)(=O)N(CC(=O)Nc1ccc(I)cc1)Cc1ccccc1	0	4	-12
C[C@H](CO)N1C[C@H](C)[C@@H](CN(C)Cc2ccc(-c3ccccc3)cc2)Oc2c(NC(=O)Nc3ccc(C(F)(F)F)cc3)cccc2C1=O	x	x	53
CC(Sc1ncnc2nc[nH]c12)c1ccccc1Cl (stereo unspecified)	1	x	41
C[C@@H]1CN([C@@H](C)CO)C(=O)c2cccc(NC(=O)NC3CCCCC3)c2O[C@@H]1CN(C)Cc1ccc(Oc2ccccc2)cc1	-5	x	85*
Cc1cc(C(=O)N(c2ccccc2)C(C)C2CC2)c(Cl)cc1Cl (stereo unspecified)	-2	x	134*
C[C@H](CO)N1C[C@H](C)[C@H](CN(C)C(=O)Nc2ccc(C(F)(F)F)cc2)Oc2c(NC(=O)Nc3cccc4ccccc34)cccc2C1=O	-6	x	102*
CC1(C)CC[C@]2(C(=O)O[C@@H]3O[C@H](CO)[C@@H](O)[C@H](O)[C@H]3O)CC[C@]3(C)C(=CCC4[C@@]5(C)CC[C@H](O[C@@H]6OC[C@H](O)[C@H](O)[C@H]6O[C@@H]6O[C@H](CO)[C@@H](O)[C@H](O)[C@H]6O[C@@H]6OC[C@H](O)[C@H](O)[C@H]6O)[C@@](C)(CO)C5CC[C@]43C)C2C1 (stereo partly specified)	0	-3	-11
Cc1cc(OCC(=O)Nc2ccc(O)c(-c3nc4ccccc4o3)c2)ccc1Cl	-7	2	107*
O=S(=O)(/N=C1\SCCN1S(=O)(=O)c1ccc(Cl)cc1)c1ccc(Cl)cc1	0	x	32
COc1ccc(-n2c(SCCCN3C(=O)c4cccc5cccc(c45)C3=O)nnc2-c2cccnc2)cc1	x	8	34
COC(=O)c1ccc(NC(=O)CSc2nnc(-c3cccs3)n2-c2ccc(OC)cc2)cc1	-4	5	18
O=C(NCCCn1ccnc1)c1nn2c(C(F)(F)F)cc(-c3cccs3)nc2c1Br	x	3	29
Cc1ccc(NC(=O)CN(c2cccc(F)c2)S(C)(=O)=O)cc1	-1	5	21
COc1cc(Cc2nccc3cc(OC)c(OC)cc23)c(NC(=O)c2cc(F)c(F)cc2Cl)cc1OC	0	0	16
Cc1[nH]c2ccccc2c1/C=C/c1nc2ccccc2c(=O)n1CCCO	-2	2	4
CC(C)NC(=O)Nc1cccc2c1O[C@@H](CN(C)Cc1ccc(C(=O)Nc3ccccc3N)cc1)[C@@H](C)CN([C@H](C)CO)C2=O	2	x	71
SMILES	PD-1 reversal	STK33 kin inh	NOMO-1 viab
C[C@@H]1CCCCO[C@H](CN(C)Cc2ccncc2)[C@@H](C)CN([C@H](C)CO)C(=O)c2cc(NC(=O)CCCCCC(=O)Nc3ccccc3N)ccc2O1	-1	x	14
COc1cccc(NC(=O)CSC2CC(=O)N(c3cc(C)cc(C)c3)C2=O)c1 (stereo unspecified)	x	0	6
O=c1c(-c2c(O)cc(O)c3c(=O)cc(-c4ccc(O)cc4)oc23)c(-c2ccc(O)cc2)oc2cc(O)cc(O)c12	0	3	13
C[C@@H]1CN([C@H](C)CO)C(=O)c2cc(NS(=O)(=O)c3ccc(Cl)cc3)ccc2O[C@@H]1CN(C)Cc1ccc(-c2ccccc2)cc1	-1	x	109*
CN1C(=O)C(O)(CC(=O)c2ccccn2)c2cc(Br)ccc21 (stereo unspecified)	-2	-1	117*
CC(=O)OC[C@]12[C@H](OC(C)=O)[C@@H](OC(C)=O)[C@@H]3[C@@H](OC(C)=O)[C@@]14O[C@@]3(C)COC(=O)c1cccnc1[C@H](C)[C@@H](C)C(=O)O[C@@H]([C@H](O)[C@@H]2OC(=O)c1ccccc1)[C@]4(C)O	x	-7	x
C=C(C(=O)O[C@H]1C[C@]2(C)C(C(C=O)CC[C@H]2O)[C@H]2OC(=O)C(=C)[C@H]12)C(O)CO (stereo partly specified)	-12	1	104*
COc1nnc(-c2ccc(N3CCOCC3)c(NC(=O)COc3ccc(C)cc3)c2)c2ccccc12	4	0	-2
C=C1C(=O)O[C@@H]2C[C@@]3(C)[C@@H](O)C[C@@H](O)C(=C)[C@@H]3C[C@H]12	-4	-2	83*
COC(=O)c1ccccc1NC(=O)Cn1nc(C(F)(F)F)c2c1CCCCC2	3	2	18
CCC(C)c1cc(N)nc2nc3ccccc3n12 (stereo unspecified)	0	x	23
COc1ccc(NC(=O)Nc2ccc3c(c2)C(=O)N([C@@H](C)CO)C[C@@H](C)[C@H](CN(C)Cc2ccc(Oc4ccccc4)cc2)O3)cc1	x	x	-4
CCCn1c(-c2ccc(F)cc2)n[nH]c1=O	1	x	-16
COc1cc(O)c2c(=O)cc(-c3ccc(OC)c(-c4c(O)cc(O)c5c(=O)cc(-c6ccc(O)cc6)oc45)c3)oc2c1	x	1	108*
C[C@H](CO)N1C[C@H](C)[C@H](CN(C)Cc2ccc(C(=O)Nc3ccccc3N)cc2)Oc2ccc(NC(=O)Cc3ccccc3)cc2CC1=O	-4	x	128*
COc1ccc([Si](C)(C)[C@@H]2[C@@H](CCn3cc([C@H](O)c4ccccc4)nn3)O[C@]3(C(=O)N(Cc4cccc(N5CCOC5=O)c4)c4ccccc43)[C@H]2C)cc1	x	4	x
CCN(CC)C(=S)C(=O)Nc1cc(C(F)(F)F)cc(C(F)(F)F)c1	-2	x	109*
CC(=O)Nc1ccc(NC(=O)CN(c2ccc(Cl)c(C(F)(F)F)c2)S(C)(=O)=O)cc1	0	5	99*
CC(=O)OCC1=CCCC2[C@@]1(C)CC[C@@H](C)[C@]2(C)CCC(C)CC(=O)O (stereo partly specified)	1	-7	-10
C[C@H]1CN([C@@H](C)CO)C(=O)Cc2cc(NC(=O)Nc3ccc(C(F)(F)F)cc3)ccc2O[C@H]1CN(C)CC1CCCCC1	-5	-1	130*
Cc1c(C(=O)Nc2cnccn2)oc2ccccc12	-1	-2	112*
C[C@@H]1CN([C@H](C)CO)C(=O)c2cc(NC(=O)Nc3ccc(C(F)(F)F)cc3)ccc2O[C@H]1CN(C)CC1CCCCC1	2	4	103*
Cc1cccc(C)c1NC(=O)CN(c1ccc(Cl)c(C(F)(F)F)c1)S(C)(=O)=O	-3	1	-7
Cc1ccc(-c2csc3ncnc(SCC(=O)Nc4ccccc4F)c23)cc1	-2	2	9
